Among all 2,200 compounds or so, about 1,200 (55%) were called active. Cut-off not given; nearly all actives show IC50 up to about 92 µM. So high a share suggests a set chosen from earlier hits. This is one part of the list.

The assay in a line: counter assay for TAg ATPase ADP read-out – biochemical, ADP-Hunter, fluorescence, counter-screen (AID 2501).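 Further: purified T antigen ATPase.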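 On inhibition: higher means more inhibition.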 Particulars: series mostly up to 100 µM. (A counterscreen serves to expose hits that act by an unwanted route or on another target.)
Take `Cc1cc2c(n1-c1ccc(C(=O)O)cc1)CCCCC2`: the IC50 (commonly the concentration that inhibits the measured activity by half) was “inactive”.

Turning to `COc1ccc(O)c(C(=O)C2c3ccccc3C(=O)N2c2ccc(C)cc2)c1` (stereo unspecified), the IC50 result is “inactive”.

With `COc1ccc(OC)c(C2C(C(=O)c3ccc(C)o3)=C(O)C(=O)N2CCN2CCOCC2)c1` (stereo unspecified), the IC50 result is “inactive”.

As to `CC(=O)N1CC[n+]2c(-c3ccc([N+](=O)[O-])cc3)csc21`, the IC50 result was “inactive”.

Consider `COC(=O)NNC(=O)c1ccccc1C`, for which the IC50 entry is “inactive”.

`CCOC(=O)c1c(N2C(=O)Nc3cc(Cl)c(Cl)cc3N2O)sc2c1CCCCC2`: the IC50 result was “inactive”.

For the compound `CO[C@@H]1O[C@@H]2COC(c3ccccc3)O[C@@H]2[C@@H](OC)[C@@H]1O` (stereo partly specified), the IC50 result was “inactive”.

In the case of `Cc1cc(OCC(=O)N2CCN(c3ccc(F)cc3)CC2)c2c(C)cc(=O)oc2c1`, the IC50 result was “inactive”.

For the compound `COc1ccc(-c2cc(=Nc3c(C)n(C)n(-c4ccccc4)c3=O)c3ccccc3o2)cc1`, the IC50 result was “inactive”.

For `CCOc1cc(CNc2ccc(N3CCN(C(C)=O)CC3)cc2)cc(Br)c1OC`, the IC50 was 5.42 µM (active).

For the compound `Cc1ccc(S(=O)(=O)n2nc(OC(=O)c3ccccc3C)cc2N)cc1`, the IC50 entry was “inactive”.

Consider `COCCCN(Cc1ccco1)C(=O)Cn1ncc2c(=O)oc3ccc(C)cc3c21`, for which the IC50 result is “inactive”.

Take `COc1cc(/C=N/NC(=O)C2=NNC(=O)C2C)ccc1O` (stereo unspecified): the IC50 was 6.5 µM (active).

Consider `Cc1ccc(NC(=O)NCCN2CCCCC2)cc1Cl`, for which the IC50 result was “inactive”.

Turning to `CCOc1cc(C(c2c(C)[nH][nH]c2=O)c2c(C)[nH][nH]c2=O)ccc1OC(=O)c1cccc([N+](=O)[O-])c1`, the IC50 is 28.9 µM (active).

Consider `CCN(CC)CCCCN1c2ccccc2Sc2ccccc21`, for which the IC50 was 6.81 µM (active).

Regarding `CN(C)c1ccc(NC(=O)c2ccc3nc[nH]c3c2)cc1`, the IC50 is 3.67 µM (active).

Consider `O=C(COc1ccc2c(-c3ccccc3)cc(=O)oc2c1)N[C@@H](Cc1c[nH]c2ccc(O)cc12)C(=O)O`, for which the IC50 is 31.3 µM (active).

For the compound `CCc1nc(SCC(=O)Nc2ccc(N(C)C)cc2)n[nH]1`, the concentration for half-maximal inhibition (IC50) is 6.73 µM (active).

Turning to `COc1cc(/C=N/NC(=O)c2cc(C3CC3)[nH]n2)ccc1O`, the concentration for half-maximal inhibition (IC50) is 3.26 µM (active).

For `O=C(Nc1ccon1)c1cc2ccccc2oc1=O`, the IC50 entry is “inactive”.

With `O=C1OCC/C1=C\c1ccc(O)cc1`, the half-inhibitory concentration (IC50) is 7.82 µM (active).

In the case of `CCOC(=O)C1(CCc2ccccc2)CCN(C(=O)CCc2cnn(C)c2)CC1`, the IC50 result was “inactive”.

`OC1CCN(C(=S)Nc2ccc(Nc3ccccc3)cc2)CC1`: the IC50 is 2.9 µM (active).

For the compound `CNC(=O)c1ccc(-c2sc3nc(N4CCOCC4)c4c(c3c2N)CCCC4)o1`, the IC50 was 14.8 µM (active).

With `O=C(CCSc1ccccc1)Nc1ncccn1`, the IC50 result is “inactive”.

`CC(=O)CSc1nc(C(F)(F)F)cc(=O)n1-c1ccccc1`: the IC50 result was “inactive”.

Regarding `CC(=O)Nc1ccc(S(=O)(=O)Nc2nc3ccccc3nc2Nc2ccc(O)cc2)cc1`, the IC50 is 7.76 µM (active).

`Cc1cc(=O)[nH]c2ccc(S(=O)(=O)Nc3ccc(O)cc3)cc12`: the half-maximal inhibitory concentration (IC50) was 7.34 µM (active).

Turning to `COc1cc(/C=N/NC(=O)C(=O)NCc2ccco2)ccc1O`, the IC50 was 5.14 µM (active).

On to `O=C(Nc1ccc(O)cc1)/C(=C\c1ccncc1)NC(=O)c1ccccc1`, for which the IC50 was 10.7 µM (active).

As to `O=C1CC(c2ccco2)CC(O)=C1C=Nc1cc(Cl)cc(Cl)c1` (stereo unspecified), the IC50 result was “inactive”.

Regarding `O=C1CC(c2ccc(O)c(O)c2)Oc2c1ccc(O)c2O` (stereo unspecified), the 50% inhibitory concentration (IC50) was 13.6 µM (active).

`O=C(COc1ccc([N+](=O)[O-])cc1)NNC(=O)Nc1ccc([N+](=O)[O-])cc1`: the IC50 result is “inactive”.

For `Nc1c(/C=C2/C=CC(=O)C(O)=C2)c(=O)nc2sc(CC(=O)N3CCCCC3)nn12`, the IC50 is 10.5 µM (active).

`C=CCn1c(SCC(=O)c2ccc(O)c(O)c2)nnc1-c1ccccc1OC`: the IC50 is 10.2 µM (active).

As to `C=CCc1cccc2cc(C(=O)Nc3ccc(S(=O)(=O)Nc4nnc(CC)s4)cc3)c(=O)oc12`, the IC50 entry was “inactive”.

With `O=c1c(OC2OC(CO)C(O)C(O)C2O)c(-c2ccc(O)c(O)c2)oc2cc(O)cc(O)c12` (stereo unspecified), the IC50 was 6.33 µM (active).

Regarding `COc1ccc(N2CCN(C(=O)NC3CC(=O)N(c4ccc(OC)cc4)C3)CC2)cc1` (stereo unspecified), the concentration for half-maximal inhibition (IC50) was 26.8 µM (active).

As to `CCN(CC)c1ccc(-c2nc3cnccn3c2NC2CCCC2)cc1`, the IC50 was 12.1 µM (active).

In the case of `O=C1Nc2ccccc2/C1=N\N=C\c1ccc(O)c(O)c1`, the IC50 is 8.1 µM (active).

Regarding `O=C1c2ccccc2C(Nc2ccccc2F)N1c1cccnc1` (stereo unspecified), the IC50 result is “inactive”.

`CCCCCCC1CCC(C(=O)N2CCOCC2)CC1` (stereo unspecified): the IC50 entry is “inactive”.

With `COCCn1nnnc1C(c1cc2cc(OC)c(OC)cc2[nH]c1=O)N1CCN(c2ccc(O)cc2)CC1` (stereo unspecified), the IC50 is 8.81 µM (active).

Take `CCN1C(=O)CC(N2CCC(Nc3ccc(OC)cc3)CC2)C1=O` (stereo unspecified): the half-inhibitory concentration (IC50) is 4.87 µM (active).

As to `COc1ccc(NC(=O)c2sc(=S)[nH]c2N)cc1`, the 50% inhibitory concentration (IC50) is 8.22 µM (active).

`O=C(Cn1c(=O)n(Cc2ccco2)c(=O)c2c3c(sc21)CCCCC3)c1ccccc1`: the IC50 entry is “inactive”.

`CC[C@H](C)/C=C/C1=CC2=C(Cl)C(=O)[C@@]3(C)OC(=O)C(C(=O)[C@H](C)[C@@H](C)O)=C3C2=CO1`: the IC50 entry is “inactive”.

For `O=C(c1ccc([N+](=O)[O-])cc1)N1CCN(c2cccc3[nH]ccc23)CC1`, the half-inhibitory concentration (IC50) was 8.91 µM (active).

As for `COc1ccc(OC)c(/C=N/NC(=O)CCc2ccc(O)c(O)c2)c1`, the half-maximal inhibitory concentration (IC50) was 40.4 µM (active).

On to `COc1cc(-c2nc3cccc(C)n3c2NCC2CCCO2)ccc1O` (stereo unspecified), for which the IC50 is 41.9 µM (active).

As to `O=C1CCCC2=C1Sc1ccccc1N2`, the IC50 was 7.55 µM (active).

Take `CSc1nnc(-c2ccc(O)cc2)n1C`: the IC50 was 27.5 µM (active).

For `O=C1CSC(=Nc2ccc(O)cc2)N1c1ccc(O)cc1`, the IC50 is 3.6 µM (active).

On to `O=S(=O)(O)c1cccc2c(N=Nc3ccc(O)c4ncccc34)cccc12`, for which the IC50 entry was “inactive”.

`Cc1cc(O)c(C=O)c2c1C(=O)Oc1c(CO)c(O)c3c(c1O2)C(O)OC3=O` (stereo unspecified): the IC50 entry was “inactive”.

On to `CCCCNC(=S)N(CCN(C)C)Cc1cc2cc3c(cc2[nH]c1=O)OCCO3`, for which the IC50 result is “inactive”.

Consider `O=Cc1coc2c(ccc3ccccc32)c1=O`, for which the 50% inhibitory concentration (IC50) is 10.1 µM (active).

For the compound `O=C(CCc1ccc(O)c(O)c1)N/N=C/c1cc2c(cc1[N+](=O)[O-])OCO2`, the IC50 result is “inactive”.

For `O=c1c2cc(O)c(O)cc2oc2cc(O)c(C3OC(CO)C(O)C(O)C3O)c(O)c12` (stereo unspecified), the IC50 is 6.35 µM (active).

For `O=C(Nc1ccc2c(c1)C(=O)OC2)c1ccc(C(F)(F)F)cc1`, the IC50 entry is “inactive”.

Regarding `O=C(CC1SC(=O)N(c2ccccc2)C1=O)Nc1cccc2ccccc12` (stereo unspecified), the IC50 entry is “inactive”.

On to `COc1ccccc1NC(=O)Oc1ccc(NC(=O)c2ccco2)cc1`, for which the half-maximal inhibitory concentration (IC50) is 3.94 µM (active).

As to `Cc1ccc(C2(CCNCc3ccco3)CCOC(C(C)C)C2)cc1` (stereo unspecified), the IC50 result was “inactive”.

In the case of `Cc1ccnc(-n2sc3ccccc3c2=O)n1`, the IC50 was 9.06 µM (active).

For the compound `COc1cc(OC)c(-c2c3cc(O)c(=O)cc-3oc3cc(O)c(O)cc23)cc1OC`, the IC50 was 7.14 µM (active).
